Results on 62 molecules are retold here after PubChem BioAssay AID493248 (Broad Institute, 2011).

The structures appear in SMILES notation. Screen size: about 2,300 compounds; about 1,400 (61%) were called active. Another 7% or so got no clear call; they are omitted. The rule behind the calls is not given here. The set was probably picked from earlier hits. Only a sample is shown. Results with a measured potency or affinity are listed apart.

In this test the target is FAD-linked sulfhydryl oxidase ALR (Homo sapiens) (UniProt P55789). In words: ALR-catalysed DTT oxidation blockers – biochemical, H2O2 detection, luminescence, cherry-pick, dose response (AID 493248). Particulars: purified ALR, H2O2 HRP-luminol luminescence; at 10 µM (top of the series).
Sequence of FAD-linked sulfhydryl oxidase ALR (Homo sapiens) (P55789 whole entry, looked up): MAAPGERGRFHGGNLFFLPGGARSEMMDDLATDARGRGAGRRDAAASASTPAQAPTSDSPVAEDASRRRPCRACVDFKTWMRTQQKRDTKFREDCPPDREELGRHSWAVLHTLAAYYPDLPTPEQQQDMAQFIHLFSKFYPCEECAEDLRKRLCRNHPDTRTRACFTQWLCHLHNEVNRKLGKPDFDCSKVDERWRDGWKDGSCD
As to `Nc1ccc2sc(N)nc2c1`, the activity change, negative = inhibition amounted to 299%.

`Cc1cc(NC(=O)c2sc(Nc3ccc(F)cc3)nc2N)no1`: the activity change, negative = inhibition was -41.5%.

As to `O=C(c1ccccn1)N1CCCC(N2CCN(c3ccc(F)cc3)CC2)C1` (configuration not stated), the activity change, negative = inhibition was -82.4%.

Take `CC(C)N(c1nnc(N)s1)C(C)C`: the activity change, negative = inhibition is -37.4%.

Consider `COc1ccc(C(N)CCc2ccco2)cc1` (configuration not stated), for which the activity change, negative = inhibition is 0.936%.

For `CC(C)NC(=O)Nc1cccs1`, the activity change, negative = inhibition was -47.1%.

Take `O=C(Nc1cccs1)Nc1c(F)cc(F)cc1Br`: the activity change, negative = inhibition is -42.8%.

As to `Cc1ccc(NC(=O)Nc2cccs2)nc1`, the activity change, negative = inhibition was -2.58%.

As for `Cc1ccc(N2CCN(CCCN3C(=O)C4CCCN4C3=O)CC2)cc1` (configuration not stated), the activity change, negative = inhibition was -22.5%.

Consider `Oc1ccc(NCc2cccs2)cc1`, for which the activity change, negative = inhibition is 41.7%.

On to `COc1ccc(NC2CCCN(C(=O)c3oc(C)cc3C)C2)cc1OC` (configuration not stated), for which the activity change, negative = inhibition came out at 75.6%.

In the case of `O=C(C1CCCC1)N1CCCC(Nc2ccc(F)cc2)C1` (configuration not stated), the activity change, negative = inhibition is -72.7%.

For the molecule `CCCCNC(=O)c1onc(CCl)c1C(=O)OC`, the activity change, negative = inhibition is -46.6%.

For `C=CCNC(=O)c1onc(CSc2ccc(C)c(C)c2)c1C(=O)O`, the activity change, negative = inhibition turned out to be 10.6%.

As for `Cc1cc2c(N3CCCCC3C)ncnc2s1` (configuration not stated), the activity change, negative = inhibition is -5.25%.

Regarding `Cc1ccc(NC(=O)C2CCN(S(=O)(=O)c3cccc4cccnc34)CC2)nc1`, the activity change, negative = inhibition is -47.3%.

As to `CC(c1ccc(F)cc1)n1c(-c2cccs2)n[nH]c1=S` (configuration not stated), the activity change, negative = inhibition is -12.6%.

Turning to `CCn1c(-c2cc(Cl)ccc2OC)n[nH]c1=S`, the activity change, negative = inhibition is -40.3%.

For `Cc1n[nH]c(=S)n1-c1ccc(Cl)cc1`, the activity change, negative = inhibition is -91.4%.

Take `Cc1cccc(-n2c(C)n[nH]c2=S)c1C`: the activity change, negative = inhibition was -35.3%.

For `CC(NS(=O)(=O)c1ccccc1)c1n[nH]c(=S)n1-c1ccccc1` (configuration not stated), the activity change, negative = inhibition was -28.7%.

Regarding `Oc1c(Br)cc(Br)c(/C=N/n2c(-c3ccccc3)n[nH]c2=S)c1Br`, the activity change, negative = inhibition was -75.2%.

In the case of `CCn1c(N)[n+](CC(=O)Nc2ccc(SC(F)F)cc2)c2ccccc21`, the activity change, negative = inhibition turned out to be 17.1%.

`Cc1cc(NCc2ccccn2)nc2ccccc12`: the activity change, negative = inhibition is 16.8%.

As for `Cc1nn(CC2CCCCC2)c(N)c1-c1ccccc1`, the activity change, negative = inhibition was -21.2%.

Turning to `CN(CC(=O)NCc1ccco1)S(=O)(=O)c1ccc2c(c1)n(C)c(=O)c(=O)n2C`, the activity change, negative = inhibition is -5.75%.

With `Cc1ccc(S(=O)(=O)NNC(=O)c2ccc(O)cc2)cc1`, the activity change, negative = inhibition was -54.2%.

`Cc1cc(C)nc(Sc2c(C)nn(-c3ccccc3)c2C)n1`: the activity change, negative = inhibition is -4.01%.

`Cc1ccc([N+](=O)[O-])cc1S(=O)(=O)Nc1ccc(O)c(Sc2ncn[nH]2)c1`: the activity change, negative = inhibition is -101%.

Regarding `Cc1cccc(NC(=O)C2CCN(S(=O)(=O)c3cccc4cccnc34)CC2)c1`, the activity change, negative = inhibition was -19.2%.

With `COc1ccc(N=C(N(C)C)P(=O)(N(C)C)N(C)C)cc1`, the activity change, negative = inhibition is -0.552%.

`CN(C)/N=C/c1ccc(OC(=O)c2cccc([N+](=O)[O-])c2)cc1`: the activity change, negative = inhibition was -3.63%.

Turning to `Nc1ccc2c(c1)-c1ccccc1S(=O)(=O)N2`, the activity change, negative = inhibition is -105%.

Take `Cn1nc(-c2ccc(Cl)cc2)c2cc(C(=O)NC3CC3)sc21`: the activity change, negative = inhibition was -2.11%.

Turning to `CCN1CCN(C(=O)c2cc3c(-c4ccc(Cl)cc4)nn(C)c3s2)CC1`, the activity change, negative = inhibition was -4.97%.

On to `COc1cccc(-c2nc(CCl)cs2)c1`, for which the activity change, negative = inhibition was found to be 22.5%.

For `Fc1ccc2c(c1)/C(=N/Nc1ccccn1)CCS2`, the activity change, negative = inhibition was -12.8%.

`COc1ccc(-c2cc(-c3n[nH]c(=S)n3-c3cc(OC)ccc3OC)[nH]n2)cc1`: the activity change, negative = inhibition stood at 46.9%.

Turning to `O=C(CN1C(=O)S/C(=C\C=C\c2ccccc2)C1=O)Nc1ccc(C(=O)O)cc1`, the activity change, negative = inhibition is -22.9%.

Consider `O=c1c2c(nc3n1CCCCC3)sc1c(O)cccc12`, for which the activity change, negative = inhibition was -92.9%.

For the molecule `COc1ccc2c(/C=N/NS(=O)(=O)c3ccc(C)cc3)c[nH]c2c1`, the activity change, negative = inhibition was -4.96%.

For `COc1cc(/C=N/Nc2cc(C)nc(N)n2)ccc1O`, the activity change, negative = inhibition was -108%.

In the case of `COc1ccc(/C=N/Nc2ccc([N+](=O)[O-])cc2)cc1O`, the activity change, negative = inhibition is -70%.

With `Oc1ccc(/C=N/NC2=NCCCCC2)cc1`, the activity change, negative = inhibition is -110%.

Regarding `COc1ccccc1NS(=O)(=O)c1cc([N+](=O)[O-])ccc1N/N=C/c1c[nH]c2ccccc12`, the activity change, negative = inhibition was 0.734%.

`O=C(CNc1ccccc1)N/N=C/c1c[nH]c2ccccc12`: the activity change, negative = inhibition was -29.1%.

In the case of `O=[N+]([O-])c1cccc(N/N=C/c2cccc(O)c2O)c1`, the activity change, negative = inhibition is -6.94%.

`COc1ccc(Nc2nc(N)c3ccccc3n2)c(OC)c1`: the activity change, negative = inhibition is -5.05%.

With `Cn1c(CNc2ccc(F)cc2)nc2ccccc21`, the activity change, negative = inhibition was determined as 4.17%.

On to `COc1ccc2nc3ccccc3nc2c1N`, for which the activity change, negative = inhibition worked out at 417%.

Regarding `CCN1C(=O)c2cccc3c(N)ccc1c23`, the activity change, negative = inhibition is -69.8%.

For `Cc1ccc(S(=O)(=O)NCC(=O)NCC2CCCCC2)cc1C`, the activity change, negative = inhibition worked out at 18.2%.

Consider `Cn1c(=O)[nH]c(=O)c2c1[nH]c(=S)n2Cc1ccccc1`, for which the activity change, negative = inhibition was -58.1%.

Regarding `O=C(c1cc(-c2ccc(O)cc2)on1)N1CCCCCC1`, the activity change, negative = inhibition is -103%.

Take `Cc1cnc(C(=O)Nc2ccc(C(=O)N3CCCCC3)cc2)cn1`: the activity change, negative = inhibition stood at 0.57%.

`C/C(=N\NC(=O)c1csc2ccccc12)c1ccc(O)cc1`: the activity change, negative = inhibition was -107%.

On to `CC(C)(C)C(=O)NC1=NCCS1`, for which the activity change, negative = inhibition was -0.254%.

For the molecule `COc1ccc(CNc2ccc(Br)cc2)cc1`, the activity change, negative = inhibition was -0.843%.

With `C/C(=N\Nc1ccccn1)c1ccc(OC(F)F)cc1`, the activity change, negative = inhibition is 30.6%.

On to `COc1cc(C(=O)n2nc(C)cc2C)ccc1O`, for which the activity change, negative = inhibition worked out at 108%.

`CC(C)(C)NC(=O)C(Cc1ccccc1)NS(=O)(=O)c1ccc2c(c1)CCC(=O)N2` (configuration not stated): the activity change, negative = inhibition is -98.2%.

In the case of `COc1c(Cl)cc(C(=O)NN)cc1Cl`, the activity change, negative = inhibition was -36.3%.
